Shown is part of a subset that was picked to be rich in hits.
Dicer inh: inhibitors of human Dicer processing of pre-microRNA | actives 6% (n = 47,000) | z-score at 25 µM | AID 1347074 | cat-ELCCA pre-miR-21 Dicer processing, chemiluminescence; active compounds read high; in the data active = z-score above about 3, passing the limit was not always enough;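 note: plate controls were vehicle for no effect and no enzyme for full effect; higher signal means more uncleaved substrate so more Dicer inhibition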
An asterisk follows results filed as active.

SMILES	Dicer inh
CN1CCN(CCCCC(=O)O)CC1	4*
CC1(C)CC(=O)C2=C(C1)NC1=C(C(=O)c3ccccc31)C2c1ccc([N+](=O)[O-])o1 (centres undefined)	5.5*
CCOC(=O)c1cnc2c(F)ccc(F)c2c1Oc1cncc(Cl)c1	0.07
CCN(c1nc(C)cc(OC)n1)S(=O)(=O)c1ccc(C)cc1	2.1
CCOC(=O)c1cc(-c2cccs2)nn1C(=O)c1ccccc1	-0.11
O=S(=O)(CCSc1nccc(-c2cccs2)n1)c1ccc(Cl)cc1Cl	1.1
FC(F)(F)c1ccc(NCn2nnc3ccccc32)cc1	-5.3
O=c1[nH][nH]c2c1cnc1c(F)cc(F)cc12	-0.24
COC(=O)CSc1nc(-c2ccccc2)cc(-c2ccc(OC)cc2)c1C#N	0.14
COC(=O)c1csc(S(=O)(=O)NCc2nn(-c3ccccc3)nc2C)c1OC	-1.2
Nc1c(-c2ccc(Cl)cc2)cnc2c(-c3ccccc3)cnn12	3.1*
COc1ccc(Nc2nc(-c3ccccn3)cs2)cc1	6.4*
Cc1ccc(-c2n[nH]c(=S)c3ccccc23)cc1S(=O)(=O)N1CCN(C)CC1	0.77
CC1(C)C2CC[C@](C)(C2)C1NC(=O)c1cccc(C(F)(F)F)c1 (some centres undefined)	-1.4
Cc1ccc(CSc2nnc3c(n2)[nH]c2ccc(Br)cc23)cc1	-0.38
OCC1OC(Nc2ccc(Cl)cc2)C(O)C(O)C1O (centres undefined)	3.4*
Cc1ccc(C(=O)Nc2cnc3cc(C)ccn3c2=O)cc1	-0.97
CCSc1sc(C(=O)OC)c2c1/C(=N/O)CC(C)(C)C2	2.5
Cc1ccc(OCC(O)Cn2c[n+](C)c3cc(C)c(C)cc32)cc1 (centres undefined)	-0.75
Cc1cc(C)nc(NS(=O)(=O)c2ccc(Nc3nc(-c4c(C)nc5ncccn45)cs3)cc2)n1	2.2
CS(=O)(=NS(=O)(=O)c1cc(Cl)sc1Cl)c1ccc(OC(=O)c2ccc(Cl)cc2)cc1 (centres undefined)	0.85
O=C(CSc1nc2ccccc2nc1N1CCOCC1)N1CCN(c2ccccc2)CC1	2.8
c1cnc2nc(SCc3ccc(CSc4nc5ncccc5[nH]4)cc3)[nH]c2c1	0.03
CCOc1ccc(S(=O)(=O)Nc2cc(Cl)c3oc4c(c3c2)C(=O)CCC4)cc1	1.2
Cc1ccc(S(=O)(=O)N2CCCN(S(=O)(=O)c3ccc(C)cc3C)CC2)c(C)c1	-0.03
SMILES	Dicer inh
O=C(N/N=C/c1ccc([N+](=O)[O-])cc1)c1ccccc1C1=NCCCN1	0.91
Cc1ccc2oc(-c3ccco3)c(O)c(=O)c2c1	-2.9
O=C(O)c1cc2c(ccc3ccccc32)o1	1
Fc1ccc(NCc2ccncc2)cc1	3.5*
CC(=O)CCCNc1nc(-c2ccc(Cl)cc2)cs1	6.7*
CCCCOC(=O)C1=C(C)NC2=C(C(=O)CC(C)(C)C2)C1c1ccc(N(C)C)cc1 (centres undefined)	2.7
Clc1ccc(CNc2nc3ccccc3n2CCN2CCCCC2)cc1	3.2*
CCOC(=O)/C(C#N)=C/c1ccc(-c2ccccc2)cc1	1.2
O=c1sc2ccccc2c(NCc2ccccc2)c1[N+](=O)[O-]	4.4*
O=C1/C(=C\c2ccccc2)S(=O)c2ccccc21 (centres undefined)	1.5
CCCC(=O)N(c1ccc2oc(=O)sc2c1)S(=O)(=O)c1ccc(OCC)cc1	-0.94
CCCCCNc1ncnc2c1sc1nc3c(cc12)COC(C)(C)C3	1.8
CC(=O)Oc1c(I)c(=O)n(C)c2ccccc12	-0.68
Fc1ccc(-c2cnc3c(Cl)cc(C(F)(F)F)cc3n2)cc1	0.54
CSc1nnc2c(n1)OC(c1ccc(N(C)C)cc1)Nc1ccccc1-2 (centres undefined)	23
CCOC(=O)C1=NOC2C(=O)N(c3ccc(F)cc3)C(=O)C12 (centres undefined)	1.3
C=CCN1C(=O)C2(/C(=C(/O)c3ccc(F)cc3)C(=O)C(=O)N2CCCOC)c2ccccc21 (centres undefined)	-0.04
CC(=O)OCc1ccccc1Sc1ccc([N+](=O)[O-])cc1C(=O)O	-1.2
CCCCc1c(O)nc(SC)[nH]c1=O	-0.23
CC(C)(CC(=O)O)CC(=O)N1CCCN(c2c(Cl)cncc2Cl)CC1	1.9
COc1oc(-c2cccc(C)c2)nc1C(F)(F)F	3.6*
Cc1cc(S(=O)(=O)NC2C3(C)CCC(C3)C2(C)C)c(C)cc1Cl (centres undefined)	-0.44
COc1ccc(Cl)cc1NC(=O)C(=O)NCC1CCCO1 (centres undefined)	-0.43
CN(NC1OC(=O)c2ccccc21)c1ccccc1[N+](=O)[O-] (centres undefined)	3.2*
Cc1ccc(S(=O)(=O)n2nc(C)c(Sc3nccn3C)c2C)cc1	0.26
SMILES	Dicer inh
COc1cc(CNCc2cccnc2)cc(Cl)c1OCc1cccs1	-0.35
CCc1ccnc(NS(=O)(=O)c2ccc(C)c(Cl)c2)c1	0.91
CC(C(=O)OCc1cccc(Br)c1)N1C(=O)C(=O)c2ccccc21 (centres undefined)	0.16
O=C1NCCCC1C(=O)N1CCN(C(=O)c2ccco2)CC1 (centres undefined)	-1.3
C[N+](C)(C)CCOP(=O)(O)OP(=O)([O-])OC[C@H]1O[C@@H](n2ccc(N)nc2=O)C(O)[C@H]1O (some centres undefined)	-0.36
CCSCCOC(=O)C1=C(C)NC2=C(C(=O)CCC2)C1c1ccc(OC)c(OC)c1 (centres undefined)	4.8*
Cc1cc(C)cc(SCC(=O)NNC(=O)COc2ccc(C)c3c2CCC3)c1	-0.1
COC(=O)c1ccc(S(=O)(=O)Nc2ccc(N3CCOCC3)cc2)n1C	3.6*
CCSc1nnc2c(n1)OC(c1ccc(O)c(O)c1)Nc1ccccc1-2 (centres undefined)	2.3
COc1ccc(Br)c(C(=O)/C(C#N)=C/c2cccs2)c1	0.78
